The values below come from PubChem BioAssay (EPA / NIEHS).

Values joined by “and” are separate entries in the source; they are usually repeats but may differ in a detail not shown here. Identical values can stand only once. Inconclusive results are not listed. Some structures have more than one record in an assay (separate samples or runs), and their calls can disagree. Active and inactive are the calls of the source. The calls were made as follows, unless noted: active = hit-call score of the fitted dose curve at least 0.9, where 1 is the maximum; inactive = score below 0.9.

Chain of Transcriptional activator Myb (Homo sapiens) (P10242 whole entry, looked up): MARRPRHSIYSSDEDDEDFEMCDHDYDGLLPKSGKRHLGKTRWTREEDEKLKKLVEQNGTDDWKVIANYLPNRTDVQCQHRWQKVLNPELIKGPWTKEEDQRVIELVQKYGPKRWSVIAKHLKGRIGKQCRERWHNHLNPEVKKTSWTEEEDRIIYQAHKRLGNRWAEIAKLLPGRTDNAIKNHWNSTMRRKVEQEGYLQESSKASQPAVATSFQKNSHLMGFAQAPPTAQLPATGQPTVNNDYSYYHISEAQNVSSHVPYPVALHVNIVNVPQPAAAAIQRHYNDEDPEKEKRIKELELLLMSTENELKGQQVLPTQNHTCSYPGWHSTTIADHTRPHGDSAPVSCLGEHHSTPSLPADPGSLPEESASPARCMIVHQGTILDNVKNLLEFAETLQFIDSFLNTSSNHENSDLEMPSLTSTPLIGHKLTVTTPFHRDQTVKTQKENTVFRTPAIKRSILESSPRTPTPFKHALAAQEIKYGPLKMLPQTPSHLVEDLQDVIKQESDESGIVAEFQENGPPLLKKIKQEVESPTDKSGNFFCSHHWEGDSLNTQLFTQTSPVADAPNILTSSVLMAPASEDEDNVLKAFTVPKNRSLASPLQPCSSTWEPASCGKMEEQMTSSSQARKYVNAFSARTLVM

Tested on in one assay: not listed separately
Description: ATG_M_32_TRANS: Attagene TRANS-FACTORIAL HepG2 Assay for M32 Transcription Factor (Internal Marker) (AID 2282984; active = hit-call score of the fitted dose curve at least 0.9, where 1 is the maximum;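 also: transcript level of a background control reporter unit measured by RT-PCR and capillary electrophoresis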). Conditions: HepG2 Attagene TRANS M32 internal marker reporter. The essentials: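 Using transiently transfected HepG2 cells exposed to test chemicals for 24 h, reporter transcripts are converted to labelled cDNA fragments and quantified by capillary electrophoresis. DMSO defines the activity baseline.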
For the molecule `CC1CNCC(C)O1` (configuration not stated), the molecule was called inactive. For `CCOC(=O)CN[C@@H](C(=O)N1CC[C@H]1C(=O)NCc1ccc(/C(N)=N/O)cc1)C1CCCCC1`, the result was inactive. Take `CCCCCCc1ccc(N)cc1`: the molecule was called inactive. On to `CC1=NN(c2ccccc2)C(=O)C1`, for which the call was inactive. With `FC(F)(F)C(F)(F)C(F)(F)C(F)(F)I`, the molecule was called inactive.

As for `Cc1[nH]nc2c1N=C(c1ccccc1Cl)c1cc([N+](=O)[O-])ccc1N2`, the molecule was called inactive.

Regarding `CN(C)c1ccc(C(=C2C=CC(=[N+](C)C)C=C2)c2ccccc2)cc1`, the outcome was inactive. With `O=P(O)(O)CCC(F)(F)C(F)(F)C(F)(F)C(F)(F)C(F)(F)C(F)(F)C(F)(F)C(F)(F)F`, the molecule was classed as inactive.

For the molecule `O=S(=O)(O)c1ccccc1`, the outcome was inactive. The same measure, in the same setting: the entry for `Brc1cc(Br)c(Oc2c(Br)cc(Br)c(Br)c2Br)cc1Br` is “inactive”; for `CCc1cccc(CC)c1NC(=O)C(=O)O` it is “inactive”; for `O=C(F)C(F)(F)C(F)(F)C(F)(F)C(F)F` it is “inactive”.

Consider `NNC(=O)CCCCC(=O)NN`, for which the molecule was called inactive. For the molecule `Cc1cc(C(C)(C)C)c(O)c(C(C)(C)C)c1`, the molecule was called inactive. Same read-out and setting: the entry for `O=C(O)CCC(F)(F)C(F)(F)C(F)(F)C(F)(F)C(F)(F)C(F)(F)F` is “inactive”.

The target in a further assay is Nuclear receptor subfamily 4 group A member 2 (Homo sapiens) (UniProt P43354). Briefly: ATG_NURR1_TRANS: Attagene TRANS-FACTORIAL HepG2 Assay for human Nuclear Receptor Related Protein 1 (NURR1) (AID 2282985; active = hit-call score of the fitted dose curve at least 0.9, where 1 is the maximum). Conditions: HepG2 Attagene TRANS reporter, mRNA readout. An outline of the steps: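 Cells: HepG2, transiently transfected. Exposure: 24 h. Detection: fluorescence of labelled RT-PCR products separated by capillary electrophoresis; upward fit versus DMSO.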
Chain of Nuclear receptor subfamily 4 group A member 2 (Homo sapiens) (P43354 whole entry, looked up): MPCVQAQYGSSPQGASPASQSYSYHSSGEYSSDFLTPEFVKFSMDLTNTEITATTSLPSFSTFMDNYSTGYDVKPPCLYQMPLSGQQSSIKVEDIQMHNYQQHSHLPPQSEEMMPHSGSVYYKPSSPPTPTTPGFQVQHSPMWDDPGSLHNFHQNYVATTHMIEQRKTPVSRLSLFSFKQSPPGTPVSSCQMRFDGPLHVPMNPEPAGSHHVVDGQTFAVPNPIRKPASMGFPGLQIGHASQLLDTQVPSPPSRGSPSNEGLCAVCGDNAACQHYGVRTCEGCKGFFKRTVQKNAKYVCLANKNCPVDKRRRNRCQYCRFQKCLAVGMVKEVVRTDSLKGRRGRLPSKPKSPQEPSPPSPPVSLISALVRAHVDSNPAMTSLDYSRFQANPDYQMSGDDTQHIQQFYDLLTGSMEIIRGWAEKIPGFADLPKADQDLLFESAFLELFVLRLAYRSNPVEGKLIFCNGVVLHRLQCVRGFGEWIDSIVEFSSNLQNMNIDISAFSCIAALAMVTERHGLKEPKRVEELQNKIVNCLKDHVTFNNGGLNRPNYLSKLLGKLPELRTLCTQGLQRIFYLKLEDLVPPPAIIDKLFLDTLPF
A word on the AC50: it is the midpoint of the concentration-response curve, whichever way the signal moves. In the case of `CCOC(=O)CN[C@@H](C(=O)N1CC[C@H]1C(=O)NCc1ccc(/C(N)=N/O)cc1)C1CCCCC1`, the AC50 was 3.99 µM (active).

In the case of `Cc1[nH]nc2c1N=C(c1ccccc1Cl)c1cc([N+](=O)[O-])ccc1N2`, the call was inactive. In the case of `Nc1ccn([C@@H]2O[C@H](CO)[C@@H](O)C2O)c(=O)n1` (some centres not stated), the result was inactive. For `CN(C)c1ccc(C(=C2C=CC(=[N+](C)C)C=C2)c2ccccc2)cc1`, the AC50 is 543 nM (active) and 1.4 µM (active). As to `CCCCCCCCCCCCCCCCCC[N+](C)(C)Cc1ccccc1`, the outcome was inactive.

As to `CCCCN(C)C`, the molecule was called inactive. With `CCC(=O)C=Cc1ccc(OC)cc1`, the outcome was inactive. For the molecule `O=P(O)(O)CCC(F)(F)C(F)(F)C(F)(F)C(F)(F)C(F)(F)C(F)(F)C(F)(F)C(F)(F)F`, the result was inactive. On the same count and under the same terms, the entry for `CC(C)CCOCCC(C)C` is “inactive”. Regarding `CC(C)(C)c1ccc(O)c(O)c1`, the result was inactive. Regarding `O=C(F)C(F)(F)C(F)(F)C(F)(F)C(F)F`, the molecule was classed as inactive. Regarding `FC(F)(F)N1C(F)(F)C(F)(F)OC(F)(F)C1(F)F`, the molecule was called inactive. Take `Cc1cc(C(C)(C)C)c(O)c(C(C)(C)C)c1`: the AC50 is 0.82 µM (active). With `Cc1ccc2ccc3ccc(C)cc3c2c1`, the call was inactive. In the case of `COc1cc(OC)nc(NC(=O)NS(=O)(=O)Nc2ccccc2C(=O)N(C)C)n1`, the molecule was called inactive. Consider `O=C(O)CCC(F)(F)C(F)(F)C(F)(F)C(F)(F)C(F)(F)C(F)(F)F`, for which the outcome was inactive. Still for that read-out and setting: the result for `C=CC(F)(F)C(F)(F)C(F)(F)C(F)(F)F` reads “inactive”. Same read-out and setting: the entry for `O=C(Nc1ccc(Cl)c(Cl)c1)c1cc(Cl)cc(Cl)c1O` is “inactive”.

Take `C[N+](C)(CCCNS(=O)(=O)CCC(F)(F)C(F)(F)C(F)(F)C(F)(F)C(F)(F)C(F)(F)F)CC(=O)[O-]`: the call was inactive.

The next assay addresses Transcriptional activator Myb (Homo sapiens) (UniProt P10242). Description: ATG_Myb_CIS: Attagene CIS-FACTORIAL HepG2 Assay for human Myeloblastosis (Myb) Proto-Oncogene Transcription Factor (AID 2282986). The conditions noted are these: HepG2 Attagene CIS-FACTORIAL Myb reporter transcription; actives raise or lower the signal. An outline of the steps: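 Endogenous transcription factor activity at a Myb-responsive cis element is reported in human liver HepG2 cells after 24 h chemical treatment. Reporter mRNA is detected by RT-PCR and capillary electrophoresis fluorescence, with DMSO as baseline.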
Regarding `CC1CNCC(C)O1` (configuration not stated), the outcome was inactive. `CCOC(=O)CN[C@@H](C(=O)N1CC[C@H]1C(=O)NCc1ccc(/C(N)=N/O)cc1)C1CCCCC1`: the outcome was inactive. Take `CCCCCCc1ccc(N)cc1`: the outcome was inactive. Take `O=C1c2ccc(O)c(O)c2C(=O)c2c(O)ccc(O)c21`: the outcome was inactive. The same measure, in the same setting: the entry for `CC1=NN(c2ccccc2)C(=O)C1` is “inactive”.

Regarding `FC(F)(F)C(F)(F)C(F)(F)C(F)(F)I`, the outcome was inactive. Consider `Cc1[nH]nc2c1N=C(c1ccccc1Cl)c1cc([N+](=O)[O-])ccc1N2`, for which the result was inactive.

Regarding `Nc1ccn([C@@H]2O[C@H](CO)[C@@H](O)C2O)c(=O)n1` (some centres not stated), the molecule was called inactive. Still for that read-out and setting: the entry for `CN(C)c1ccc(C(=C2C=CC(=[N+](C)C)C=C2)c2ccccc2)cc1` is “inactive”. For the molecule `CCCCCCCCCCCCCCCCCC[N+](C)(C)Cc1ccccc1`, the outcome was inactive.

On to `CCCCN(C)C`, for which the molecule was called inactive.

For the molecule `CCC(=O)C=Cc1ccc(OC)cc1`, the AC50 was 137 µM (active). As to `O=P(O)(O)CCC(F)(F)C(F)(F)C(F)(F)C(F)(F)C(F)(F)C(F)(F)C(F)(F)C(F)(F)F`, the call was inactive.

`CC(C)CCOCCC(C)C`: the outcome was inactive. For the molecule `CC(C)(C)C1CCCCC1O` (configuration not stated), the molecule was classed as inactive. For `O=S(=O)(O)c1ccccc1`, the outcome was inactive. Take `O=C(O)CN(CCCN(CC(=O)O)CC(=O)O)CC(=O)O`: the call was inactive. Consider `Brc1cc(Br)c(Oc2c(Br)cc(Br)c(Br)c2Br)cc1Br`, for which the molecule was classed as inactive. Still for that read-out and setting: the result for `Brc1ccc(Oc2ccc(Br)cc2Br)cc1` reads “inactive”; that for `CCc1cccc(CC)c1NC(=O)C(=O)O`, “inactive”; that for `CC(C)(C)c1ccc(O)c(O)c1`, “inactive”. Take `O=C(F)C(F)(F)C(F)(F)C(F)(F)C(F)F`: the molecule was classed as inactive. With `NNC(=O)CCCCC(=O)NN`, the outcome was inactive. With `COCN(COC)c1nc(N(COC)COC)nc(N(COC)COC)n1`, the outcome was inactive. With `FC(F)(F)N1C(F)(F)C(F)(F)OC(F)(F)C1(F)F`, the outcome was inactive. Regarding `Cc1cc(C(C)(C)C)c(O)c(C(C)(C)C)c1`, the result was inactive. As to `Cc1cc(Cc2cc(C)cc(C(C)(C)C)c2O)c(O)c(C(C)(C)C)c1`, the AC50 is 25.6 µM (active). For the molecule `Cc1ccc2ccc3ccc(C)cc3c2c1`, the outcome was inactive. For the molecule `COc1cc(OC)nc(NC(=O)NS(=O)(=O)Nc2ccccc2C(=O)N(C)C)n1`, the molecule was classed as inactive. As for `O=C(CC(=O)C(F)(F)C(F)(F)C(F)(F)F)c1cccs1`, the AC50 was 50 µM (active) and the result was inactive. For `Cc1ccccc1OCC(=O)O`, the AC50 is 164 µM (active). Turning to `O=C(O)CCC(F)(F)C(F)(F)C(F)(F)C(F)(F)C(F)(F)C(F)(F)F`, the call was inactive.

For `C=CC(F)(F)C(F)(F)C(F)(F)C(F)(F)F`, the result was inactive. For the molecule `Oc1c(Cl)cc(Cl)cc1Sc1cc(Cl)cc(Cl)c1O`, the outcome was inactive. With `O=C(Nc1ccc(Cl)c(Cl)c1)c1cc(Cl)cc(Cl)c1O`, the molecule was called inactive. In the case of `OCC1CCC(CO)CC1` (configuration not stated), the call was inactive. `C[N+](C)(CCCNS(=O)(=O)CCC(F)(F)C(F)(F)C(F)(F)C(F)(F)C(F)(F)C(F)(F)F)CC(=O)[O-]`: the molecule was called inactive.
